# Source: PubChem BioAssay
# Values without a mark were called inactive. Some of the results follow. Active and inactive are the calls of the source. Unless noted, no stated cut-off is given here; in the data, active means inhibition above about 36%; inactive means the rest.
# Columns and labels:
# [1] = tested on: transactivating tegument protein VP16 (Human herpesvirus 1); assay: VP16 transactivation reporter inhibitors, counter-screen for SRC2 inhibitor project, cell-based, luminescence, single concentration (AID 652007); settings: cell-based VP16 transactivation luciferase reporter, at 8.9 µM, stronger effect = higher value
# [2] = target: Nuclear receptor coactivator 2 (Homo sapiens) (UniProt Q15596); assay: SRC2 coactivator transcriptional activity inhibitors, confirmation, cell-based, luminescence, HEK293, triplicate (AID 652008;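 active means mean inhibition above 46.5%, the solvent-only control mean plus 3 SD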); settings: HEK293 GAL4-SRC2 luciferase reporter, at 8.9 µM, stronger effect = higher value
# Nuclear receptor coactivator 2 (Homo sapiens), sequence (Q15596 whole entry, looked up, the tested form may be a part): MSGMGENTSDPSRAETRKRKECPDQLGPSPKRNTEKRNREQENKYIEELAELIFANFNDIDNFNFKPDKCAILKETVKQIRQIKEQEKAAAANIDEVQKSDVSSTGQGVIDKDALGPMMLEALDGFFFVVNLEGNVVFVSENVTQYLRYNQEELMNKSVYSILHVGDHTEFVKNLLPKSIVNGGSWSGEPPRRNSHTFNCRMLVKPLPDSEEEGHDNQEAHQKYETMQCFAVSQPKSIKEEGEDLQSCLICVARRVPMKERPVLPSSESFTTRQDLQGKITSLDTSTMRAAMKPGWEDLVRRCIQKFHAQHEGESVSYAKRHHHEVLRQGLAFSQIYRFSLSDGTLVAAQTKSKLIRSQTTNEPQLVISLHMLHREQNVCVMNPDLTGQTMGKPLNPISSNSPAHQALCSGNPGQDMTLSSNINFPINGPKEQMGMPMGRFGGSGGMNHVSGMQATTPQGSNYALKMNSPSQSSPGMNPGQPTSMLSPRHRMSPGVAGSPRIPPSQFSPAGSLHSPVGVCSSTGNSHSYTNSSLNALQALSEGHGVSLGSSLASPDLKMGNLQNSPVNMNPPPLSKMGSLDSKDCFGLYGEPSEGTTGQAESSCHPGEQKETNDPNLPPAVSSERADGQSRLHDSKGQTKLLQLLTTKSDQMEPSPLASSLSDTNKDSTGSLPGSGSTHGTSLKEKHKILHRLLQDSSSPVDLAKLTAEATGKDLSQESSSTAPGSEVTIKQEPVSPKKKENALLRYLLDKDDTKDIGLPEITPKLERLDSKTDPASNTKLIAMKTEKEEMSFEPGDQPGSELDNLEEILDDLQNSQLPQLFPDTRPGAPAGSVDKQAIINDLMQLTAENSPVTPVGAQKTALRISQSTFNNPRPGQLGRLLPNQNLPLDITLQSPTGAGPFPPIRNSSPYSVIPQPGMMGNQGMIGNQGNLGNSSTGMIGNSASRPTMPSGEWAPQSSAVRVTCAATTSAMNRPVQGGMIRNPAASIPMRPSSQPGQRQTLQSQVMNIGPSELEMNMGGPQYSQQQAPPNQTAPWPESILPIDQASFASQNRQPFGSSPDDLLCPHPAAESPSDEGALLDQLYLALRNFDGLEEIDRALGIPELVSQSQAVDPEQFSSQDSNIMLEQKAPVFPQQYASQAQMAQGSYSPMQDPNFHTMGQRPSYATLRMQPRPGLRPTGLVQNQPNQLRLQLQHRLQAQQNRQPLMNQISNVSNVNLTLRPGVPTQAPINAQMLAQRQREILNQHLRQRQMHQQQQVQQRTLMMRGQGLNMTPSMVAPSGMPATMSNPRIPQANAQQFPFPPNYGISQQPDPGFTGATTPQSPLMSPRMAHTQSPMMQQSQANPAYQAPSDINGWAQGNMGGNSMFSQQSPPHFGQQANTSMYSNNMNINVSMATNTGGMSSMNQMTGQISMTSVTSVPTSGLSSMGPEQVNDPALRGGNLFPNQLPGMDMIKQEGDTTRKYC
# [3] = StAR promoter reporter inhibitors, counter-screen for LRH-1 inverse agonist project, cell-based, luminescence, high throughput (AID 651611; in the data active means inhibition above about 28%); settings: StAR promoter luciferase reporter counterscreen, at 3.6 µM, stronger effect = higher value
# [4] = target: Nuclear receptor subfamily 5 group A member 2 (Homo sapiens) (UniProt O00482); assay: LRH-1 (NR5A2) inverse agonists, retest, confirmation, cell-based, luminescence (AID 651613; in the data active means inhibition above about 42%); settings: cell-based LRH-1 luciferase reporter, inverse agonism; at 3.6 µM; stronger effect = higher value
# Nuclear receptor subfamily 5 group A member 2 (Homo sapiens), sequence (O00482 whole entry, looked up): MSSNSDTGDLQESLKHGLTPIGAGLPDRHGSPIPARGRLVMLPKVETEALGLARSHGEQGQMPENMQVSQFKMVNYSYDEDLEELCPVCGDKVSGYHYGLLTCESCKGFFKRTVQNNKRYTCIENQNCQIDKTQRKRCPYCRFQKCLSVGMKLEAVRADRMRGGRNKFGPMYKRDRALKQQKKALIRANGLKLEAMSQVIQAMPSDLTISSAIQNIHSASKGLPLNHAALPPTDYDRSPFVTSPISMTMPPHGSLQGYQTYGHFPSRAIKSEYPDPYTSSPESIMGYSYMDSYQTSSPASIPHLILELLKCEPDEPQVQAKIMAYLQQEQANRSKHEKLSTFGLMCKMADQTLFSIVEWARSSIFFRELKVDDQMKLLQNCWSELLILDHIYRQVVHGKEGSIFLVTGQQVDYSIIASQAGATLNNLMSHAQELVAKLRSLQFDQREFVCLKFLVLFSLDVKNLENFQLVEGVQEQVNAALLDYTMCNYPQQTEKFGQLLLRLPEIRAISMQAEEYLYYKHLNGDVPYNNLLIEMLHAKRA
# [5] = target: Steroidogenic factor 1 (Homo sapiens) (UniProt Q13285); assay: SF1 (NR5A1) inverse agonists, counter-screen for LRH-1 inverse agonist project, cell-based, luminescence, high throughput (AID 651614; in the data active means inhibition above about 44%); settings: cell-based SF1 luciferase reporter, at 3.6 µM, stronger effect = higher value
# Steroidogenic factor 1 (Homo sapiens), sequence (Q13285 whole entry, looked up, the tested form may be a part): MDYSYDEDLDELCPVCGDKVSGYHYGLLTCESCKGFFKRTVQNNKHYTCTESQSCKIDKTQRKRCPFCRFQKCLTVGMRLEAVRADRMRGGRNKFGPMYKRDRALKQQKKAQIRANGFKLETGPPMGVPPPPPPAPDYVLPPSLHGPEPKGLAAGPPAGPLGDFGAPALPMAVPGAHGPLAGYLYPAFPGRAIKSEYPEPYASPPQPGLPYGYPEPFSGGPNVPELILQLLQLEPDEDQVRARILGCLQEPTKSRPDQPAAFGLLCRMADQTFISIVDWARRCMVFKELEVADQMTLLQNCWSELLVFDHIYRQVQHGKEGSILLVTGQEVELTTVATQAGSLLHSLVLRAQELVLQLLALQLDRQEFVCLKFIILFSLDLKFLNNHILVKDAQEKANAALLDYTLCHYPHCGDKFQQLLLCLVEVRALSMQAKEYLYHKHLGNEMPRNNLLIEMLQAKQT
# [6] = VP16 transactivation reporter inhibitors, counter-screen for LRH-1 inverse agonist project, cell-based, luminescence, high throughput (AID 651615; in the data active means inhibition above about 33%); settings: Gal4-VP16 luciferase reporter cells, at 3.6 µM, stronger effect = higher value
# [7] = tested on: DAF-12 nuclear receptor (Heterodera glycines), GAL4-LBD fusion; assay: H. glycines DAF-12 receptor agonists, confirmation, cell-based, luminescence, HEK293, GAL4-LBD fusion (AID 743050;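 active means mean activation over triplicate wells above the hit cutoff derived from the earlier primary screen, cut at about 11% in these data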); settings: HEK293 GAL4-hgDAF12 luciferase reporter, agonist mode; at 6.8 µM; stronger effect = higher value
# [8] = target: Oxysterols receptor LXR-beta (Homo sapiens) (UniProt P55055); assay: LXR agonists, Gal4 luciferase reporter, confirmation, counter-screen for hgDAF-12 agonist project, cell-based, luminescence, HEK293, H. glycines campaign (AID 743051;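 active means mean activation of the triplicate above a set limit carried over from the primary screen, none filed active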); settings: 24 h, at 6.8 µM, stronger effect = higher value
# Oxysterols receptor LXR-beta (Homo sapiens), sequence (P55055 whole entry, looked up, the tested form may be a part): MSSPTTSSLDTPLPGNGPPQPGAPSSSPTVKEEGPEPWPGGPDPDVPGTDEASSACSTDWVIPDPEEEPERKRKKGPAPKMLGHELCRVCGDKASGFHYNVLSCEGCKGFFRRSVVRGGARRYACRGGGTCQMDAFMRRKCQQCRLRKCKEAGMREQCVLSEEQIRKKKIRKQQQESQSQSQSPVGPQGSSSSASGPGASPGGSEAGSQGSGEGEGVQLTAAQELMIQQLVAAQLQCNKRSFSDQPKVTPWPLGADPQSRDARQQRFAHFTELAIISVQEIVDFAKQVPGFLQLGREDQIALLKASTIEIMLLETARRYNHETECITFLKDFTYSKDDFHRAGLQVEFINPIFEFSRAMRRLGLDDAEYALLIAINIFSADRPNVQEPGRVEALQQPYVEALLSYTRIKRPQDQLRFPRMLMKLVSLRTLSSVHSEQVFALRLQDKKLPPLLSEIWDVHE
# [9] = growth loss of phage-infected RecBCD+ E. coli, confirmation, RecBCD inhibitor project, absorbance, E. coli V66, T4 gene 2 phage (AID 651982;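 active means mean inhibition over triplicates exceeding the hit threshold derived in the original primary screen, cut at about 11% in these data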); settings: E. coli V66 + T4 2- phage, growth OD; at 11.9 µM; stronger effect = higher value
# [10] = E. coli viability inhibition, counter-screen for RecBCD inhibitor project, absorbance, high throughput (AID 651983; in the data active means inhibition above about 20%); settings: absorbance (OD) growth, at 11.9 µM, stronger effect = higher value
# [11] = growth loss of phage-infected AddAB-carrying E. coli, confirmation, counter-screen for RecBCD inhibitor project, absorbance, E. coli V3065, T4 phage (AID 651984;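 active means mean inhibition above the solvent-only control wells' mean plus 3 SD, cut at about 22% in these data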); settings: E. coli expressing H. pylori AddAB + T4 phage, OD growth; at 11.9 µM; stronger effect = higher value
# [12] = target: Oxysterols receptor LXR-beta (Homo sapiens) (UniProt P55055); assay: LXR agonists, Gal4 luciferase reporter, confirmation, counter-screen for hcDAF-12 agonist project, cell-based, luminescence, HEK293, H. contortus campaign (AID 743027;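 active means mean percent activation of the reporter above a cutoff set as the average over tested compounds plus their standard deviation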); settings: HEK293 Gal4-LXR tk-luc reporter, 24 h, at 6.8 µM, stronger effect = higher value, normalized: DMSO 0%, positive control 100%
# [13] = tested on: Nuclear hormone receptor DAF-12 (Haemonchus contortus); assay: H. contortus DAF-12 receptor agonists, confirmation, cell-based, luminescence, HEK293, lit1-tk-luc, triplicate (AID 743032;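 active means mean activation across triplicate tests above the threshold derived from the earlier primary screen, cut at about 5.5% in these data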); settings: HEK293 hcDAF-12 lit1-tk-luc reporter, at 6.8 µM, stronger effect = higher value
compound,measurement,setting,value
NC(=O)c1c(Br)n(C2OC(CO)C(O)C2O)c2ncnc(N)c12 (stereo unspecified),inhibition,[1],15.6%
same,inhibition,[2],35.3%
CCOC(=O)C1(CCc2ccccc2)CCN(Cc2cccc3cnccc23)CC1,inhibition,[1],10.4%
same,inhibition,[2],9.69%
CC(=O)OC1CC(OC2C(O)CC(OC3C(O)CC(OC4CCC5(C)C(CCC6C5CCC5(C)C(C7=CC(=O)OC7)CCC65O)C4)OC3C)OC2C)OC(C)C1OC1OC(CO)C(O)C(O)C1O (stereo unspecified),inhibition,[3],94.6% (active)
same,inhibition,[4],109% (active)
same,inhibition,[5],96.6% (active)
same,inhibition,[6],92.5% (active)
same,inhibition,[1],67.4% (active)
same,inhibition,[2],54.4% (active)
CC(C)(C)c1ccc(OC(=O)N2CCCCC2)cc1,activation,[7],14.1% (active)
same,activation,[8],0.52%
CCc1nnc(NS(=O)(=O)c2ccc(N=Cc3c(O)n(-c4ccccc4)c(=O)[nH]c3=O)cc2)s1,inhibition,[9],11.7% (active)
same,inhibition,[10],7.85%
same,inhibition,[11],32.1% (active)
COC1=C(C)C(=O)C2=C(C1=O)C(CO)N1C(C#N)C3CC4C(C1C2N1CCOC41)N3C (stereo unspecified),inhibition,[3],86.5% (active)
same,inhibition,[4],106% (active)
same,inhibition,[5],96.2% (active)
same,inhibition,[6],95.3% (active)
same,inhibition,[1],41.7% (active)
same,inhibition,[2],57% (active)
Cc1ccccc1CN1Cc2cnnn2-c2ccccc2C1C#N (stereo unspecified),inhibition,[1],39.8% (active)
same,inhibition,[2],48.8% (active)
O=Cc1cn(Cc2ccc(F)cc2Cl)c2ccccc12,inhibition,[1],14.2%
same,inhibition,[2],26.5%
CC(=O)OC1C(O)C(C)OC(OC2C(OC(=O)C3CCC4C(C3)OC3(CC(OC(=O)/C=C/c5ccccc5)C(C)CO3)C43CO3)OC(C)C(O)C2OC(C)=O)C1O (stereo unspecified),inhibition,[3],96.1% (active)
same,inhibition,[4],109% (active)
same,inhibition,[5],97.5% (active)
same,inhibition,[6],97.4% (active)
same,inhibition,[1],79.4% (active)
same,inhibition,[2],75.2% (active)
O=C(c1ccc(Cl)cc1)C1CCCN(Cc2cccc3ncccc23)C1 (stereo unspecified),inhibition,[1],14.6%
same,inhibition,[2],-6.97%
Nc1cccc(SC2CC(=O)N(c3ccc(Cl)cc3C(=O)c3ccccc3)C2=O)c1 (stereo unspecified),inhibition,[1],3.94%
same,inhibition,[2],17.3%
COc1ccc(C(=O)C2CN(C)CC2C(=O)c2ccc(OC)cc2)cc1 (stereo unspecified),activation,[12],-0.19%
same,activation,[13],0.28%
CN1C(=O)C[N+]([O-])=C(c2ccccc2)c2cc(Cl)ccc21,inhibition,[1],13.7%
same,inhibition,[2],0.34%
COC(=O)C1=C(c2ccc(-c3ccccc3)c(F)c2)C[C@@H]2CC[C@H]1N2C(=O)NCc1ccc(F)cc1,inhibition,[1],-5.9%
same,inhibition,[2],2.93%
FC(F)(F)c1ccccc1N1CC1c1ccncc1 (stereo unspecified),inhibition,[1],-14.4%
same,inhibition,[2],-11.4%
COc1ccc2c3c1O[C@H]1C(=O)CC[C@H]4[C@@H](C2)N(C)CC[C@]314,inhibition,[1],-4.81%
same,inhibition,[2],-28.4%
C=C1C(=O)O[C@H]2C[C@@H](C)[C@@H]3C=CC(=O)[C@@]3(C)C[C@H]12,inhibition,[1],69.4% (active)
same,inhibition,[2],23%
CCN1CCN(S(=O)(=O)c2ccc(Cl)c(C(=O)Nc3ccc(C(=O)N(CC)CC)cc3)c2)CC1,inhibition,[1],-10.1%
same,inhibition,[2],2.66%
CCn1ccnc1CN1CCCC(C(=O)c2cccc(C(F)(F)F)c2)C1 (stereo unspecified),inhibition,[1],-3.5%
same,inhibition,[2],15.9%
